From PubChem BioAssay
Shown are actives, neighbours in structure and some others; about 2.8% of the full set was active somewhere.
Furin inh = blocks human furin protease activity | hit rate 0.061% among 220,000 | P09958 | purified furin, fluorogenic substrate cleavage | inhibition, % at 20 µM or 30 µM; in the data active = inhibition above about 25%
Target sequence (P09958 108-714 limits assumed): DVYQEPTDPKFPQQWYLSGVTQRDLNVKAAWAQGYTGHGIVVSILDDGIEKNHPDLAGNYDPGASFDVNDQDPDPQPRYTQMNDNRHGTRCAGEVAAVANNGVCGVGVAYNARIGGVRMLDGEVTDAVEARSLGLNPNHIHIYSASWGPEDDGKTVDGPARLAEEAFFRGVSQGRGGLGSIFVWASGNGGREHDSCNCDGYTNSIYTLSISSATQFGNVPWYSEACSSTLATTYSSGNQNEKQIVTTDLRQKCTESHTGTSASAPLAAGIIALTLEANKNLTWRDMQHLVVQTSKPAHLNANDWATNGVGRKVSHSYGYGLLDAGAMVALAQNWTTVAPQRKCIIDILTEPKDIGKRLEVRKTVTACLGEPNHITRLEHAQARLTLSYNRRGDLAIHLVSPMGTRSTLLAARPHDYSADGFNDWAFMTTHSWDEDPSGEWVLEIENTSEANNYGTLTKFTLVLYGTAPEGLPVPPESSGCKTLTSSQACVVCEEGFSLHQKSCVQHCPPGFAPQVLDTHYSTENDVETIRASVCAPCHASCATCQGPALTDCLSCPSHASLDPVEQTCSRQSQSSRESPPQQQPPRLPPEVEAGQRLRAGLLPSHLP
HSV augment = increases HSV replication in cells. hit rate 0.005% among 220,000. maximum fold increase. AID 1956. HSV replication augmentation in cells, fold increase; in the data active = maximum fold increase above about 1.5; tested in PC3 cells
NCF1 inh = p47phox (human) inhibition; p47phox/p22phox peptide binding, fluorescence polarization, 2 h; inhibition, % at 24.7 µM; AID 1274; hit rate 0.53% among 220,000;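 active = inhibition above about 30%, limit read from the data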;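 also: 0% = p47phox with labelled peptide and 100% = labelled peptide alone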
Wee1 degr inh = blocks degradation of human Wee1 kinase. P30291. reporter increase, % at 5 µM. hit rate 1.2% among 220,000. AID 1321. HeLa Luc-Wee1K328M stability, luciferase luminescence; 100% = proteasome inhibitor MG132 effect;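 active = activation above the mean of all tested compounds plus 3 SD, set per screening run, cut at about 8.8% in these data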;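 also: cells exposed to compound for 20 h before luminescence read; 0% = DMSO alone and 100% = MG132 at 30 µM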
EP2 modulator = modulators of human EP2 prostaglandin E2 receptor; induction, % at 25 µM; hit rate 0.83% among 260,000; P43116; EP2-expressing cells, cAMP HTRF FRET, PGE2 co-stimulation; AID 940;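 active = compounds whose cAMP rise, as percent of the full-agonist control response, exceeds 60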;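 also: rat C6 glioma line stably carrying human EP2 under a CMV promoter; the protocol text gives 20 µM as final concentration; 100% = response of wells given 1 µM PGE2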
PGE2 EP2 inh = blocks the human prostaglandin E2 receptor EP2 | P43116 | C6 glioma cells expressing human EP2, cAMP TR-FRET; cells stimulated with saturating PGE2 | inhibition, % at 25 µM | hit rate 0.52% among 260,000;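 active = percent inhibition above 40 after rounding to a whole number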;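 also: rat C6 glioma host cells with rolipram phosphodiesterase inhibitor present; the protocol text gives 20 µM as final concentration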
An asterisk follows results filed as active; ! = not confirmed by another sample.

CCOCCCNC(=O)Cn1nc(C)n2c(cc3sc(C)cc32)c1=O was read as EP2 modulator 9.6.
`COc1ccc2c(c1)[n+]([O-])c(/C(C)=N/NC(N)=S)c(C)[n+]2[O-]` gave EP2 modulator 7.7 and PGE2 EP2 inh 44.1*.
Screening CCOCCCNC(=O)C1CCN(S(=O)(=O)CC)CC1 returned Furin inh -11.4, HSV augment inactive, NCF1 inh -0.1, Wee1 degr inh 14.8*, EP2 modulator 3.2 and PGE2 EP2 inh 4.7.
For COc1ccc(-c2csc(C)n2)cc1 the results were Furin inh 7.5, HSV augment inactive, NCF1 inh -12.2, Wee1 degr inh 9.0*, EP2 modulator 3.3 and PGE2 EP2 inh 8.7.
CCOC(=O)Cc1nnc(NC(=O)CSc2nnc3c4ccccc4n(C(C)C)c3n2)s1 was read as Furin inh -7.7, HSV augment inactive, NCF1 inh -10.7, Wee1 degr inh -1.1, EP2 modulator 15.7 and PGE2 EP2 inh 9.8.
CC(=O)c1c(C)[nH]c(C(=O)Nc2nc(-c3ccc(-c4ccccc4)cc3)cs2)c1C was read as Furin inh -3.5, HSV augment inactive, NCF1 inh -37.9, Wee1 degr inh -2.2, EP2 modulator -51.4 and PGE2 EP2 inh 15.2.
Screening CN(C)CCCNC(=O)Cn1cc(Cl)c([N+](=O)[O-])n1 returned EP2 modulator -25.6 and PGE2 EP2 inh 2.6.
`CN1[C@@H](C(=O)Nc2cccc(O)c2)C[C@@H](c2cccs2)NS1(=O)=O` gave EP2 modulator -29.7.
COc1ccc(OCC(=O)Nc2cccc(NC(=O)c3cccs3)c2)cc1 was read as EP2 modulator -81.4 and PGE2 EP2 inh 9.6.
For Cc1ccc(C2=C(Cl)C(=O)C(c3ccc(C)cc3)=C(Cl)C2=O)cc1 the results were EP2 modulator 21.5 and PGE2 EP2 inh 46.4*.
COc1ccc(C(=O)N2N=C(C(C)C)CC2(O)C(F)(F)F)cc1 (centres undefined) was read as EP2 modulator 3.9 and PGE2 EP2 inh 18.3.
`O=C(Nc1cccc(S(=O)(=O)NCc2ccco2)c1)c1cc(-c2ccc(F)cc2)nc2ccccc12` gave Furin inh -5.5, HSV augment inactive, NCF1 inh -22.7, Wee1 degr inh 9.2*, EP2 modulator -27.8 and PGE2 EP2 inh 6.0.
For Cc1ccccc1NC1SC(=O)N(C)C1=O (centres undefined) the results were EP2 modulator -23.2 and PGE2 EP2 inh 12.5.
`CC(=O)c1c(C)[nH]c(C(=O)N2CCN(c3ncccn3)CC2)c1C` gave Furin inh -19.1, HSV augment inactive, NCF1 inh -7.3, Wee1 degr inh -1.8, EP2 modulator 6.2 and PGE2 EP2 inh 10.0.
`Cc1cc(C)c(S(=O)(=O)/N=C2/C=C(Sc3ncn[nH]3)C(=O)c3ccccc32)cc1C` gave Furin inh -8.4, HSV augment inactive, NCF1 inh 54.4*, Wee1 degr inh -3.0, EP2 modulator -80.0 and PGE2 EP2 inh 104.4*.
Screening CCOc1cc(C)nc(N2CCC(C(=O)Nc3ccccc3OCC)CC2)n1 returned Furin inh -23.5, HSV augment inactive, NCF1 inh 2.4, Wee1 degr inh -2.2, EP2 modulator 92.2*! and PGE2 EP2 inh -6.2.
`COc1cccc(CN2CCN(C(=O)c3cnn(C(C)C)c3)[C@@H](C)C2)c1` gave EP2 modulator -43.8.
`C[N+]1(CC(=O)Nc2ccccc2Cl)CCN(C(=O)c2cccs2)CC1` gave Furin inh -14.4, HSV augment inactive, NCF1 inh 93.6*, Wee1 degr inh -1.4, EP2 modulator 39.3 and PGE2 EP2 inh 9.1.
For Cc1ccc2cc(C)c(SCC(=O)N3CCCC(C)C3)nc2c1 (centres undefined) the results were EP2 modulator 62.0* and PGE2 EP2 inh 9.4.
For Cc1ccc(-c2cc(C(=O)Nc3sc4c(c3C(=O)NCc3ccco3)CCC4)[nH]n2)c(O)c1 the results were Furin inh -25.6, HSV augment inactive, NCF1 inh -9.0, Wee1 degr inh -1.7, EP2 modulator 9.1 and PGE2 EP2 inh 7.7.
CC1=CC(=O)C=C(C)C1=NOS(=O)(=O)c1ccccc1 was read as Furin inh -5.0, HSV augment inactive, NCF1 inh -10.8, Wee1 degr inh 1.1, EP2 modulator -24.5 and PGE2 EP2 inh 56.1*.
Cc1ccc(-c2nnn(CC(=O)NC3CC3)n2)cc1 was read as EP2 modulator 4.8 and PGE2 EP2 inh 14.7.
Screening Cc1ccc(N(Cc2ccc([N+](=O)[O-])cc2)C(=O)c2ccco2)cc1C returned Furin inh -9.5, HSV augment inactive, NCF1 inh -6.8, Wee1 degr inh -1.2, EP2 modulator 62.6* and PGE2 EP2 inh 4.8.
For CC1CN(C(=O)c2ccccc2Nc2ccc(SC(F)F)cc2)CC(C)O1 (centres undefined) the results were Furin inh -14.7, HSV augment inactive, NCF1 inh -5.3, Wee1 degr inh 2.1, EP2 modulator 8.3 and PGE2 EP2 inh 7.7.
`CCOc1ccc(/C(O)=C2\C(=O)C(=O)N(c3cc(C)on3)C2c2ccccc2OC)cc1` (centres undefined) gave Furin inh -17.9, HSV augment inactive, NCF1 inh -0.4, Wee1 degr inh 0.7, EP2 modulator 31.9 and PGE2 EP2 inh 40.2*.
For Cc1ccc(CN2C(=O)C(C)Oc3ccc(C)cc32)cc1 (centres undefined) the results were EP2 modulator 82.9* and PGE2 EP2 inh 9.3.
O=C(Nc1nc2cc3c(cc2s1)OCO3)c1ccco1 was read as Furin inh -19.6, HSV augment inactive, NCF1 inh -3.8, Wee1 degr inh -2.7, EP2 modulator -8.4 and PGE2 EP2 inh 4.9.
C1=CC2C=Cc3nc(-c4ccco4)c4c(c3C2C=C1)CCC4 (centres undefined) was read as EP2 modulator 41.0 and PGE2 EP2 inh 8.7.
For CCOCCCn1c(=N)c(C(N)=S)cc2c(=O)n3cccc(C)c3nc21 the results were Furin inh -15.0, HSV augment inactive, NCF1 inh -10.0, Wee1 degr inh -0.9, EP2 modulator 16.4 and PGE2 EP2 inh 13.0.
Screening Cc1ccc(C)c(C(=O)COC(=O)c2cccc(N3C(=O)c4c(C)nc5ccccc5c4C3=O)c2)c1 returned Furin inh -23.2, HSV augment inactive, NCF1 inh -42.2, Wee1 degr inh 9.0*, EP2 modulator 19.3 and PGE2 EP2 inh 3.6.
